Results as given in PubChem BioAssay (EPA / NIEHS).
Calls of active or inactive are those of the source. How the source made its calls: active means hit-call score of the fitted dose curve at least 0.9, where 1 is the maximum; inactive means score below 0.9.

Experiments:
Conditions in all cases: mRNA level, 48 h; actives raise or lower the signal
[1] = read-out: Alkaline Phosphatase, Placental (ALPP) gene, ALPP (gene 250); test: LTEA_HepaRG_ALPP: Life Technologies and Expression Analysis (LTEA) Assay for Alkaline Phosphatase, Placental (ALPP) gene using HepaRG (AID 2283468)
Method in brief: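 HepaRG cells plated 48 h, then exposed in duplicate for 48 h in serum-free induction medium to 8-point half-log series from 100 uM in 0.5% DMSO. ALPP mRNA by TaqMan qRT-PCR, normalized to ACTB/GAPDH/POLR2A; bidirectional fit versus DMSO.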

[2] = read-out: Bcl-2 (BAD) gene, BAD (gene 572); test: LTEA_HepaRG_BAD: Life Technologies and Expression Analysis (LTEA) Assay for Bcl-2 (BAD) gene using HepaRG (AID 2283469)
Method in brief: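 Read-out: qRT-PCR of BAD mRNA, normalized to three housekeeping genes. Human HepaRG cultures got 48 h chemical exposure in 0.5% DMSO, duplicate eight-point half-log series topping at 100 uM. Gain or loss of signal fitted versus DMSO vehicle.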

[3] = read-out: Bcl-2 (BAX) gene, BAX (gene 581); test: LTEA_HepaRG_BAX: Life Technologies and Expression Analysis (LTEA) Assay for Bcl-2 (BAX) gene using HepaRG (AID 2283470)
Method in brief: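 qRT-PCR read-out of BAX mRNA, normalized to three housekeeping genes, after 48 h chemical exposure of human HepaRG cells in serum-free induction medium; eight-point half-log series, top 100 uM, 0.5% DMSO vehicle; bidirectional fit versus DMSO.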

[4] = read-out: adenosine kinase (ADK) gene, ADK (gene 132); test: LTEA_HepaRG_ADK: Life Technologies and Expression Analysis (LTEA) Assay for adenosine kinase (ADK) gene using HepaRG (AID 2283471)
Method in brief: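 Read-out is ADK transcript level measured by qRT-PCR and normalised to three housekeeping genes. Cells are human HepaRG, dosed for 48 h at up to 100 uM in 0.5% DMSO. Gain or loss of signal is fitted against DMSO controls.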

[5] = read-out: Alpha-fetoprotein (AFP) gene, AFP (gene 174); test: LTEA_HepaRG_AFP: Life Technologies and Expression Analysis (LTEA) Assay for Alpha-fetoprotein (AFP) gene using HepaRG (AID 2283472)
Method in brief: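 qRT-PCR (Fluidigm TaqMan) readout of AFP transcript, normalized to three housekeeping genes, fitted bidirectionally against 0.5% DMSO baseline. HepaRG cells received chemicals for 48 h in serum-free induction medium, top concentration 100 uM, half-log steps.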

BCL2L11 (gene 10018) = test: LTEA_HepaRG_BCL2L11: Life Technologies and Expression Analysis (LTEA) Assay for Bcl-2 (BCL2L11) gene using HepaRG (AID 2283473)
Method in brief: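 Differentiated human HepaRG cells were exposed 48 h in serum-free induction medium to eight half-log concentrations up to 100 uM in 0.5% DMSO, in duplicate. BCL2L11 mRNA was quantified by TaqMan qRT-PCR, normalized to ACTB, GAPDH and POLR2A; induction or repression fitted versus DMSO.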

[6] = read-out: Apolipoprotein A-V (APOA5) gene, APOA5 (gene 116519); test: LTEA_HepaRG_APOA5: Life Technologies and Expression Analysis (LTEA) Assay for Apolipoprotein A-V (APOA5) gene using HepaRG (AID 2283474)
Method in brief: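 Differentiated HepaRG cells in serum-free induction medium, exposed 48 h in duplicate to eight half-log concentrations topping at 100 uM (0.5% DMSO). APOA5 mRNA by Fluidigm TaqMan qRT-PCR, normalized to ACTB, GAPDH and POLR2A; bidirectional fit versus DMSO.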

[7] = read-out: Apoptosis regulator Bcl-2 (Homo sapiens) (UniProt P10415); test: LTEA_HepaRG_BCL2: Life Technologies and Expression Analysis (LTEA) Assay for Bcl-2 gene using HepaRG (AID 2283475)
Method in brief: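 qRT-PCR read-out (Fluidigm TaqMan) of BCL2 transcript, normalised to three housekeeping genes, after 48 h chemical exposure of HepaRG cells; 8-point half-log series, top 100 uM, 0.5% DMSO vehicle. Gain or loss of signal fitted relative to DMSO baseline.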

[8] = read-out: Bcl-2 (BID) gene, BID (gene 637); test: LTEA_HepaRG_BID: Life Technologies and Expression Analysis (LTEA) Assay for Bcl-2 (BID) gene using HepaRG (AID 2283476)
Method in brief: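 HepaRG, 48 h exposure, 8-pt half-log series, top 100 uM, 0.5% DMSO vehicle, duplicates. Readout: BID mRNA by TaqMan qRT-PCR; housekeeping-normalized; bidirectional curve fit vs DMSO baseline.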

Caspase-3 (Homo sapiens) = Caspase-3 (Homo sapiens) (UniProt P42574); test: LTEA_HepaRG_CASP3: Life Technologies and Expression Analysis (LTEA) Assay for cysteine-aspartic acid protease (CASP3) using HepaRG (AID 2283477)
Caspase-3 (Homo sapiens), sequence (P42574 whole entry, looked up): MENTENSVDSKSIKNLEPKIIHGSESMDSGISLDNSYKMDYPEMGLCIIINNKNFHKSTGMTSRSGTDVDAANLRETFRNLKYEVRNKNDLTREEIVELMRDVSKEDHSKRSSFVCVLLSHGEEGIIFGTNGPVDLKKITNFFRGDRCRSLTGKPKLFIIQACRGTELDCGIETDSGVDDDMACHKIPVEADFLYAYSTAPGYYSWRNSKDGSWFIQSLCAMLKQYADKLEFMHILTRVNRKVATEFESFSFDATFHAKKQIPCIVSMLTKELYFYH
Method in brief: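 Differentiated HepaRG cells, plated 48 h, were treated in duplicate in serum-free induction medium for 48 h with eight half-log concentrations up to 100 uM in 0.5% DMSO. CASP3 mRNA measured by qRT-PCR, normalized to ACTB, GAPDH, POLR2A.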

[9] = read-out: Cytochrome P450 (CYP24A1), CYP24A1 (gene 1591); test: LTEA_HepaRG_CYP24A1: Life Technologies and Expression Analysis (LTEA) Assay for Cytochrome P450 (CYP24A1) using HepaRG (AID 2283478)
Method in brief: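 HepaRG cells plated 48 h, then exposed in duplicate in serum-free induction medium for 48 h to 8-point half-log series from 100 uM in 0.5% DMSO. CYP24A1 mRNA by Fluidigm qRT-PCR, normalized to ACTB, GAPDH, POLR2A; bidirectional fit versus DMSO.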

[10] = read-out: Cytochrome P450 (CYP1A2), CYP1A2 (gene 1544); test: LTEA_HepaRG_CYP1A2: Life Technologies and Expression Analysis (LTEA) Assay for Cytochrome P450 (CYP1A2) using HepaRG (AID 2283479)
Method in brief: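 Differentiated human HepaRG cells in serum-free induction medium exposed 48 hours in duplicate to 8 half-log concentrations from 100 uM, 0.5% DMSO. CYP1A2 mRNA quantified by qRT-PCR, normalized to ACTB, GAPDH and POLR2A; bidirectional fitting versus DMSO.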

[11] = read-out: cysteine-aspartic acid protease (CASP8), CASP8 (gene 841); test: LTEA_HepaRG_CASP8: Life Technologies and Expression Analysis (LTEA) Assay for cysteine-aspartic acid protease (CASP8) using HepaRG (AID 2283480)
Method in brief: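 CASP8 transcript measured by TaqMan qRT-PCR with ACTB/GAPDH/POLR2A normalization, after 48 h chemical exposure of HepaRG cells in serum-free induction medium. Eight concentrations, top 100 uM, half-log steps, 0.5% DMSO vehicle; fits in both directions versus DMSO.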

[12] = read-out: Cytochrome P450 (CYP2B6), CYP2B6 (gene 1555); test: LTEA_HepaRG_CYP2B6: Life Technologies and Expression Analysis (LTEA) Assay for Cytochrome P450 (CYP2B6) using HepaRG (AID 2283481)
Method in brief: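 Differentiated human HepaRG cells in serum-free induction medium, dosed in duplicate for 48 h over 8 half-log concentrations topping at 100 uM (0.5% DMSO). CYP2B6 mRNA measured by TaqMan qRT-PCR, normalized to ACTB, GAPDH, POLR2A; bidirectional fit versus DMSO.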

[13] = read-out: Cytochrome P450 2C19 (Homo sapiens) (UniProt P33261); test: LTEA_HepaRG_CYP2C19: Life Technologies and Expression Analysis (LTEA) Assay for CYP2C19 using HepaRG (AID 2283482)
Method in brief: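 Differentiated HepaRG cells in serum-free induction medium exposed 48 h in duplicate, 8 concentrations from 100 uM by half-log steps in 0.5% DMSO. CYP2C19 mRNA measured by TaqMan qRT-PCR, normalized to ACTB, GAPDH, POLR2A. Bidirectional fit versus DMSO.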

CYP2C8 (gene 1558) = test: LTEA_HepaRG_CYP2C8: Life Technologies and Expression Analysis (LTEA) Assay for CYP2C8 using HepaRG (AID 2283483)
Method in brief: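 CYP2C8 expression measured by TaqMan qRT-PCR and normalized to three housekeeping genes. HepaRG cultures were treated for 48 h with an eight-point half-log series topping at 100 uM, vehicle 0.5% DMSO, duplicates; fitted both directions against DMSO.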

CYP2C9 (gene 1559) = test: LTEA_HepaRG_CYP2C9: Life Technologies and Expression Analysis (LTEA) Assay for CYP2C9 using HepaRG (AID 2283484)
Method in brief: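 CYP2C9 transcript level, quantified by TaqMan qRT-PCR against three housekeeping genes, was fitted bidirectionally relative to 0.5% DMSO. HepaRG cultures were treated 48 h, in duplicate, at eight half-log concentrations topping at 100 uM.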

CYP2E1 (gene 1571) = test: LTEA_HepaRG_CYP2E1: Life Technologies and Expression Analysis (LTEA) Assay for CYP2E1 using HepaRG (AID 2283485)
Method in brief: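 CYP2E1 transcript was measured by TaqMan qRT-PCR in human HepaRG cultures after 48 h chemical exposure (top 100 uM, half-log steps, 0.5% DMSO vehicle). Housekeeping-gene normalization; gain or loss fitted relative to DMSO baseline.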

CYP4A11 (gene 1579) = test: LTEA_HepaRG_CYP4A11: Life Technologies and Expression Analysis (LTEA) Assay for CYP4A11 using HepaRG (AID 2283486)
Method in brief: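 Differentiated HepaRG cells, 48 h after plating, exposed in duplicate for 48 h to 8 half-log concentrations up to 100 uM in 0.5% DMSO in serum-free induction medium. CYP4A11 mRNA measured by TaqMan qRT-PCR, normalized to ACTB, GAPDH and POLR2A.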

Measured: AC50

Cytochrome P450 2C19 (Homo sapiens), sequence (P33261 whole entry, looked up): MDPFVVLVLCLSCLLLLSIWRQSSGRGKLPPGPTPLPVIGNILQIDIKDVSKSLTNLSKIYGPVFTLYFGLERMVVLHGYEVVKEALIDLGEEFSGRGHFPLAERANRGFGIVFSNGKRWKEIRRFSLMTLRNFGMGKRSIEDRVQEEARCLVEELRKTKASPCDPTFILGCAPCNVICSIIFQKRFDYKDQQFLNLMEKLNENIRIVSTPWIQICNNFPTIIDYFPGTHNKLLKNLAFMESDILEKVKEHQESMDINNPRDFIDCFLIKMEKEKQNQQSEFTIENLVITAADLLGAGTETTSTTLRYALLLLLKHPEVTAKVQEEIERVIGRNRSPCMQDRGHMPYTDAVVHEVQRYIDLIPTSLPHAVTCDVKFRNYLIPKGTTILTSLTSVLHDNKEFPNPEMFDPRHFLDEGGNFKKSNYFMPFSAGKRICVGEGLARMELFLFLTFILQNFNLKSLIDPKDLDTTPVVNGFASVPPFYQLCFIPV
Apoptosis regulator Bcl-2 (Homo sapiens), sequence (P10415 whole entry, looked up): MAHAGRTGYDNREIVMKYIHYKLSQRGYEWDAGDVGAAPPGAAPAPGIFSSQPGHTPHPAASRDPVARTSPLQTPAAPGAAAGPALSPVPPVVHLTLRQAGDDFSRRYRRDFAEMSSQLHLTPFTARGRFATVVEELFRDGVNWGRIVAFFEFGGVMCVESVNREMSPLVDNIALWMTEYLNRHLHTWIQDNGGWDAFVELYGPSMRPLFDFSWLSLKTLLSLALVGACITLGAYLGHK

CC#C[C@]1(O)CC[C@H]2[C@@H]3CCC4=CC(=O)CCC4=C3[C@@H](c3ccc(N(C)C)cc3)C[C@@]21C
inactive: [9]
active: [1] 15.7 µM | [2] 25.4 µM | [3] 27.6 µM | [4] 80.6 µM | [5] 23.7 µM | BCL2L11 (gene 10018) 27.3 µM | [6] 29.7 µM | [7] 19 µM | [8] 6.74 µM | Caspase-3 (Homo sapiens) 27.4 µM | [10] 26.4 µM | [11] 27.6 µM | [12] 34 µM | [13] 33 µM | CYP2C8 (gene 1558) 28 µM | CYP2C9 (gene 1559) 50 µM | CYP2E1 (gene 1571) 19.6 µM | CYP4A11 (gene 1579) 23.9 µM

OCCC(F)(F)C(F)(F)C(F)(F)C(F)(F)C(F)(F)C(F)(F)C(F)(F)C(F)(F)F
inactive: all assays above

CCCCCCCCCCCCCCCS(=O)(=O)Oc1ccccc1
active: [10] 5.56 µM | [12] 3.1 µM | [13] 8.59 µM | CYP2C8 (gene 1558) 7.61 µM | CYP2E1 (gene 1571) 14.1 µM
inactive: all other assays above

Nc1cccc2c(N)cccc12
active: [10] 20.1 µM | [12] 2.68 µM | CYP2E1 (gene 1571) 50 µM | CYP4A11 (gene 1579) 50 µM
inactive: all other assays above

CC(C)CCCCCCOC(=O)CCCCC(=O)OCCCCCCC(C)C
active: [10] 50 µM | [12] 31.8 µM
inactive: all other assays above

CC(=O)NC1(c2cccc(F)c2)CCN(CC[C@@]2(c3ccc(Cl)c(Cl)c3)CN(c3ccccc3)C(=O)CO2)CC1
active: [1] 19.6 µM | [5] 13.1 µM | BCL2L11 (gene 10018) 59.6 µM | CYP2E1 (gene 1571) 11 µM | CYP4A11 (gene 1579) 13.1 µM
inactive: all other assays above

CCCOC(=O)c1ccc(O)cc1
not listed: [13]
inactive: all other assays above
